Records with an inconclusive call do not appear. Where a call stands in place of a potency, no number is given. Active and inactive are the calls of the source. The call rests on the fitted dose curve; in most records, active means well fitted inhibition curve with a large enough effect; inconclusive means small, poorly fitted or top-dose-only effect; inactive means flat fitted curve, though single readings scatter.
experiment: qHTS for Inhibitors of Plasmodium falciparum (7G8) proliferation (AID 504316); further: nearly all actives have a fitted effect of over 65% in size; details: P. falciparum 7G8 in erythrocytes, SYBR Green DNA, 72 h; series mostly up to 6.7 µM
In short: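 Erythrocytes infected with P. falciparum line (0.3% parasitemia, 2.5% hematocrit final) incubated with compounds 72 h at 37 °C, 5% CO2; SYBR Green lysis buffer added, fluorescence read next day. Normalized to 0.29 uM artemisinin and DMSO.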
Potency means the concentration at half of the fitted maximal effect.

Row | Compound | Potency
1 | C=CCN1c2ccccc2[C@]23C[C@@H](C(=O)OC)N(C(=O)CC(C)C)C2=NC(C(=O)OC)=C(C(=O)OC)[C@H]13 | inactive
2 | CCN1C(=O)N[C@@H](c2ccco2)C(C(C)=O)=C1C | inactive
3 | CCCCC1=CC2=CC(=O)C(C)(OC(=O)CC)C(=O)C2=CN1C1CCCCC1 (configuration not stated) | inactive
4 | COCC(=O)N1CCc2nc(-c3ccc(OC)cc3C)c3c(c2C1)CO[C@@H](c1ccccc1)C3 | inactive
5 | C=CCN1c2ccccc2[C@]23C[C@@H](C(=O)OC)N(S(=O)(=O)c4ccc([N+](=O)[O-])cc4)C2=NC(C(=O)OC)=C(C(=O)OC)[C@H]13 | 1.69 µM (active)
6 | CCCCc1nc2c(c3c1C[C@H](C)OC3)CN(C(=O)N[C@H](C(=O)OC)C(C)C)CC2 | 1.35 µM (active)
7 | CCCCC1=CC2=C(c3ccco3)C(=O)C(C)(OC(=O)c3ccc(OC)cc3)C(=O)C2=CN1CCCCO (configuration not stated) | inactive
8 | CC#CCN1c2ccccc2[C@]23C[C@@H](C(=O)OC)N(S(=O)(=O)c4ccc(Br)cc4)C2=NC(C(=O)OC)=C(C(=O)OC)[C@H]13 | 1.9 µM (active)
9 | C=CC[C@]1(C(=O)OC)C=C[C@H](C)[C@@H](c2ccccc2)N1C(=O)C(F)(F)F | inactive
10 | CCOC(=O)CN1C(=O)NC(c2cccc(C(F)(F)F)c2)C(C(C)=O)=C1C (configuration not stated) | inactive
11 | CC1(OC(=O)CCc2ccccc2)C(=O)C=C2C=C(c3ccc(C#N)cc3)N(C3CCCCC3)C=C2C1=O (configuration not stated) | inactive
12 | C[C@H]1Cc2c(-c3ccccc3)nc3c(c2CO1)CN(C(=O)C1CCCCC1)CC3 | inactive

From PubChem BioAssay (NCATS)
